Structures are written as SMILES. Results filed as inconclusive are left out. Unmarked numbers belong to inactive results. Calls of active or inactive are those of the source. The call rests on the fitted dose curve; in most records, active means well fitted inhibition curve with a large enough effect; inconclusive means small, poorly fitted or top-dose-only effect; inactive means flat fitted curve, though single readings scatter.
Potency means the concentration at half of the fitted maximal effect.

Sequence of Luciferin 4-monooxygenase (Photinus pyralis) (P08659 whole entry, looked up): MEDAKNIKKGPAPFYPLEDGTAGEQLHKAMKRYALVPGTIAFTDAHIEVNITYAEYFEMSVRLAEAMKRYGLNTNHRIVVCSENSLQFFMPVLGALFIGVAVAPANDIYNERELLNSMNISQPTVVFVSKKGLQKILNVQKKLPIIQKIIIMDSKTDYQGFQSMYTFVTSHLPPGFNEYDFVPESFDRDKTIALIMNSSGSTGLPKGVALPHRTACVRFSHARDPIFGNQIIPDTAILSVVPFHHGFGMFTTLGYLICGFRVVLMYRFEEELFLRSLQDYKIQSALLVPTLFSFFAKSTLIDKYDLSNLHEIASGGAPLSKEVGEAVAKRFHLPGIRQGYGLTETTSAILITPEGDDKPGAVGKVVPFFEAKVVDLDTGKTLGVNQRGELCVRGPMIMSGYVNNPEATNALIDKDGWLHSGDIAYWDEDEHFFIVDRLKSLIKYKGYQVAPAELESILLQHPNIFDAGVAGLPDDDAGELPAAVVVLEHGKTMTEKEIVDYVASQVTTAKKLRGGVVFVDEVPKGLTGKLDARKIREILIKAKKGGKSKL

The target in the test is Luciferin 4-monooxygenase (Photinus pyralis) (UniProt P08659). Briefly: Biochemical firefly luciferase enzyme assay for NPC (AID 624030). Further: nearly all actives have a fitted effect of over 70% in size.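 On activity change, negative = inhibition: purified P. pyralis luciferase at 10 nM with luciferin and ATP substrate; 0% = DMSO and -100% = full luciferase inhibition by PTC124 control.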 The settings on record: purified P. pyralis luciferase, luminescence, 5 min; series mostly up to 58.6 µM; activity change, negative = inhibition: at the top concentration. The gist of the method:
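Direct inhibition of firefly luciferase enzyme (10 nM final, 50 mM Tris Acetate) assessed by luminescence within 5 minutes. Percent activity scaled between DMSO and PTC124 positive control, with concentration-effect curves classified by fit quality and response.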
In the case of `OCCCc1ccccc1`, the “activity change, negative = inhibition” value was -1.77%. Still for that read-out and setting: for `C1N2CN3CN1CN(C2)C3` the value was 3.4%; for `CCOc1ccc(NS(=O)(=O)c2ccc(N)cc2)nn1`, -4.84%. Still for that read-out and setting: in the case of `CCOC(=O)NNc1ccc(N(CC)CC(C)O)nn1` (stereo unspecified) it was -11.6%; in that of `Oc1ccc(CCNCCCCCCNCCc2ccccc2)cc1O`, 6.73%. On the same count and under the same terms, in the case of `N[C@@H](Cc1cc(I)c(O)c(I)c1)C(=O)O` it was 1.84%. For `CCC1(c2cnc[nH]2)Cc2ccccc2C1`, the Potency result was “inactive”.

As to `O=C(O)Cc1ccccc1Oc1ccc(Cl)cc1Cl`, the “activity change, negative = inhibition” value is -9.44%.

As to `CC(C(=O)O)c1ccc(/C=C2\CCCCC2=O)cc1` (stereo unspecified), the Potency is 16.1 µM (active). For `CN(C)C(=O)CNC(=O)Cc1ccccc1`, the “activity change, negative = inhibition” value was -1.54%. Still for that read-out and setting: for `Nc1c[n+](N2CCOCC2)no1` the value was -12.9%; for `O=C1[C@@H]2[C@H]3CC[C@H](C3)[C@@H]2C(=O)N1CCCCN1CCN(c2ncccn2)CC1`, -15.6%; for `OCc1cccnc1`, -1.71%. The same measure, in the same setting: for `CN=C(N)NC(=O)Nc1c(C)cccc1C` the value was -2.27%; for `Cc1cccc(C)c1NC(=O)c1cc(S(N)(=O)=O)c(Cl)cc1O`, -12.5%; for `CC(=O)Oc1ccc(C2(c3ccc(OC(C)=O)cc3)Oc3ccccc3NC2=O)cc1`, -8.74%. Same read-out and setting: in the case of `OC(CCCN1CCCCC1)(c1ccccc1)c1ccccc1` it was -1.32%; in that of `O=C(COCCOCCOCC(=O)Nc1c(I)cc(I)c(C(=O)O)c1I)Nc1c(I)cc(I)c(C(=O)O)c1I`, -15.4%; in that of `COc1cc(C(=O)OC(COCCC(C)C)CN2CCOCC2)cc(OC)c1OC` (stereo unspecified), -1.79%. Consider `C[C@@H](C1=C(CCN(C)C)Cc2ccccc21)c1ccccn1`, for which the “activity change, negative = inhibition” value is 4.88%. In the case of `O=C(O)c1[nH]n(-c2ccc(S(=O)(=O)O)cc2)c(=O)c1N=Nc1ccc(S(=O)(=O)O)cc1`, the “activity change, negative = inhibition” value was -9.65%.

Values taken from PubChem BioAssay (NCATS).
